Compounds without any hit were thinned out: in the full panel of roughly 83,000, 20% have a hit.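 48-hour exposure, single concentration, 96-well plates; percent growth endpoint where 0 means no net growth. Active: below 10.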 Activity calls are given as the source filed them.
Key:
Test in all cases: NCI-60 one-dose screen, 48 h (100 = growth as untreated, 0 = no growth, -100 = all killed)
[1] = system: HCT-15 colon; conditions: 10 µM
[2] = system: HT29 colon; conditions: 10 µM
[3] = system: U251 CNS; conditions: 10 µM
[4] = system: PC-3 prostate; conditions: 10 µM
[5] = system: SK-MEL-5 melanoma; conditions: 10 µM
[6] = system: UACC-62 melanoma; conditions: 10 µM unless noted
[7] = system: LOX IMVI melanoma; conditions: 10 µM
[8] = system: SK-MEL-28 melanoma; conditions: 10 µM
[9] = system: SNB-19 CNS; conditions: 10 µM
[10] = system: SNB-75 CNS; conditions: 10 µM

Measured: growth

c1csc(-c2cc(-c3cc(-c4cccs4)[nH]n3)n[nH]2)c1
inactive: [1] 98.9% | [2] 106% | [3] 106% | [4] 87.3% | [5] 99.2% | [6] 84.4% | [7] 87.2% | [8] 105%

COc1cc2cc(OC(C)=O)c3cc4c(cc3c2c(OC)c1OC)OCO4
inactive: [1] 99.7% | [2] 101% | [9] 105% | [3] 103% | [4] 94.7% | [5] 99.5% | [6] 103% | [7] 94.9% | [8] 105%

COc1ccccc1C1OC2=Nc3cc(C)c(C)cc3NC2C1=O (stereo not given)
inactive: [1] 80.8% | [2] 93.1% | [3] 53% | [4] 82.5% | [5] 78.3% | [6] 76.2% | [7] 72.3% | [8] 106%

COc1ccc(NC(=O)CCl)cc1
active: [3] 6.32%
inactive: [1] 72.3% | [2] 67.3% | [9] 104% | [4] 74.6% | [5] 65.3% | [6] 83.1% | [8] 97.2%

CCN(CC)CCNc1ccc(CO)c2sc3ccccc3c(=O)c12
inactive: [1] 27.2% | [2] 18.1% | [9] 43.2% | [3] 32.4% | [4] 46.1% | [6] 30.6% | [7] 28%

CCOC(=O)C1=C(Nc2ccc(Br)cc2)C(=O)N(CC)C1
inactive: [1] 91.4% | [2] 103% | [9] 84% | [4] 101% | [5] 97.7% | [6] 84.2% | [7] 94.3% | [8] 101%

Cc1cc(C)c(CC(=O)O)c(C)c1
inactive: [1] 100% | [2] 99.4% | [3] 103% | [4] 103% | [5] 101% | [6] 108% | [7] 96.5% | [8] 124%

CCOc1ccc(/C=N/N=C(N)N)cc1OCC
inactive: [1] 97.6% | [2] 89.5% | [9] 97.6% | [3] 103% | [4] 94.1% | [5] 98.5% | [6] 93.1% | [7] 101% | [8] 92.4%

CCC(O)CC(CC)CO (stereo not given)
inactive: [1] 104% | [2] 113% | [9] 114% | [3] 111% | [4] 101% | [5] 106% | [6] 112% | [7] 103% | [8] 101%

COC(=O)/C=C\C(=O)OC
inactive: [1] 107% | [2] 103% | [9] 109% | [3] 105% | [4] 93.1% | [5] 106% | [6] 101% | [7] 102% | [8] 112%

C#C[C@H]1CCCCCC1O (stereo not given in full)
inactive: [1] 114% | [2] 107% | [9] 106% | [3] 99.7% | [4] 90.1% | [5] 98.1% | [6] 100% | [7] 97% | [8] 122%

O=[N+]([O-])c1ccccc1S(=O)c1ccccc1[N+](=O)[O-]
inactive: [1] 98.2% | [2] 107% | [9] 106% | [4] 81.1% | [5] 95.7% | [6] 83.3% | [7] 70% | [8] 100%

CN(C)c1ccc2nc3ccc(=N)cc-3sc2c1
active: [5] 0.247%
inactive: [1] 38.8% | [2] 85.3% | [9] 81.1% | [4] 12.3% | [6] 36% | [8] 82.9%

CCOC(=O)Nc1cc2c(c(N)n1)N=C(c1ccccc1)CO2
inactive: [2] 12.2% | [9] 37.3% | [3] 21.8% | [4] 29.9% | [5] 10.2% | [6] 34.9% | [7] 28.5% | [8] 47.6%
active: [1] 6.55%

CN(C)C(=O)Oc1cccc([N+](C)(C)C)c1
inactive: [1] 95.6% | [2] 115% | [9] 105% | [3] 97.9% | [4] 98.5% | [5] 94.9% | [6] 104% | [7] 105% | [8] 108%

CN(C)CCN(Cc1ccccc1)c1ccccc1
inactive: [1] 105% | [2] 98.3% | [9] 105% | [3] 106% | [4] 106% | [5] 105% | [6] 97.8% | [7] 93.2% | [8] 113%

O=C(Nc1cc(-c2ccccc2)[nH]n1)c1ccc(Cl)cc1
inactive: [1] 61.4% | [2] 67.2% | [9] 65.2% | [3] 70.2% | [4] 75.9% | [5] 87.6% | [6] 79.7% | [7] 89.5% | [8] 117%

NC(=S)CN1CCOCC1
inactive: [1] 107% | [2] 100% | [9] 104% | [3] 102% | [4] 91.9% | [5] 106% | [6] 99% | [7] 104% | [8] 106%

CSC(=N\N=C\c1ccc(N(C)C)cc1)/N=C/N(C)C
inactive: [1] 96.1% | [2] 113% | [9] 100% | [4] 106% | [5] 101% | [6] 112% | [8] 111%

CC(=O)N(C)c1ccc([N+](=O)[O-])cc1
inactive: [1] 102% | [2] 102% | [9] 97.5% | [3] 101% | [4] 93.5% | [5] 103% | [6] 104% | [7] 98.4% | [8] 114%

CCN1C(=O)/C(=C/C=C/N(C)c2ccccc2)SC1=S
inactive: [1] 81.5% | [2] 90.4% | [9] 94.1% | [3] 85.5% | [4] 85.1% | [6] 91.3% | [7] 91.5% | [8] 94.6%

FC(F)(F)c1ccc2c(c1)N(CCCN1CCN(C3CC3)CC1)c1ccccc1S2
inactive: [1] 68.7% | [2] 36.1% | [9] 43% | [3] 25.8% | [4] 48.5% | [5] 81% | [6] 54% | [7] 37.6% | [8] 93.8%

CN(C)C(C)(C)CC(C)(C)C
inactive: [1] 100% | [2] 119% | [9] 105% | [3] 107% | [5] 105% | [6] 105% | [7] 100% | [8] 109%

O=C(O)c1cccc([N+](=O)[O-])c1O
inactive: [1] 99.9% | [2] 101% | [9] 99.1% | [3] 101% | [4] 107% | [5] 105% | [7] 95.1% | [8] 116%

O=C(O)c1ccccc1NCc1ccco1
inactive: [1] 108% | [2] 98.7% | [9] 108% | [3] 103% | [4] 111% | [5] 100% | [6] 101% | [7] 93.5% | [8] 111%

COc1cc2c3c(n(C)c(=O)c2cc1OC)-c1cc2c(cc1C3=O)OCO2
inactive: [1] 81% | [2] 47.4% | [9] 54.6% | [3] 36% | [4] 46.8% | [6] 40.1% | [7] 39.9%

CCOC(=O)c1ccc(NC(=S)P(=O)(c2ccccc2)c2ccccc2)cc1
inactive: [1] 98.5% | [2] 111% | [9] 106% | [3] 99.2% | [4] 80.1% | [5] 104% | [6] 99.4% | [7] 84.8% | [8] 106%

O=C(c1ccccc1)C1CCC1
inactive: [1] 99.7% | [2] 85.4% | [9] 103% | [3] 76.1% | [4] 90.4% | [6] 94% | [7] 106%

CCOC(=O)/C(=C/c1ccc(OC)cc1)N(CC)CC
inactive: [1] 112% | [2] 109% | [9] 103% | [3] 99.1% | [4] 95.4% | [5] 99.7% | [6] 102% | [7] 97.7% | [8] 112%

CC(C)(C)n1nc(C2CC2)c(Br)c1NC(=O)c1ccccc1F
inactive: [1] 93.4% | [2] 103% | [9] 107% | [4] 91.5% | [5] 99.7% | [6] 90.7% | [7] 99.1% | [8] 100%

c1ccc(CN2COc3c(ccc4c3OCN(Cc3ccccc3)C4)C2)cc1
active: [6] -39.1%
inactive: [1] 28% | [2] 27% | [9] 24% | [4] 36.5% | [8] 34.1%

CCOC(=O)c1cc(/C=C/c2ccc(Cl)cc2Cl)on1
inactive: [10] 58.9% | [4] 44% | [5] 92.3% | [6] 48.7% | [8] 86.1%
active: [2] 1.53% | [3] 6.71% | [7] -90.1%

COc1cc(C(N)=O)cc(OC)c1OC
inactive: [2] 102% | [10] 86.6% | [9] 99.2% | [3] 96.5% | [4] 106% | [5] 106% | [6] 94.2% | [7] 104% | [8] 116%

O=C(CC(=O)c1ccccc1O)c1ccccc1
inactive: [2] 87.8% | [9] 86.9% | [3] 63.3% | [4] 92.6% | [5] 77.6% | [6] 91% | [7] 76.9% | [8] 99.3%

CC1=C(/C=C/C(C)=C/C=C/C(C)=C/CO)C(C)(C)CCC1
inactive: [2] 112% | [10] 95.3% | [9] 95.7% | [3] 102% | [4] 96.5% | [5] 107% | [6] 99.2% | [7] 94.7% | [8] 113%

From PubChem BioAssay (NCI)
